Measured potencies and affinities stand elsewhere. Records with an inconclusive call do not appear. Activity calls are given as the source filed them. No rule for the calls is given here.
Assay: COV362 cell viability loss – plate reader, dry powder, SA12, cytotoxicity control for PAX8 inhibitor project, dose response (AID 743144)
Conditions: COV362 ovarian cancer cells; series mostly up to 35 µM; activity change, negative = cytotoxicity: at the top concentration

For `Cc1ccc(S(=O)(=O)CC(CN2CCCCC2)N2CCCCC2)cc1` (stereo not given), which “activity change, negative = cytotoxicity” value is on record?
Its value is -29.5% [at 50 µM] (inactive).

Which “activity change, negative = cytotoxicity” value does the source give for `COc1ccc(S(=O)(=O)N2CCCCN3[C@H](CO)[C@H](c4ccc(C#CC(C)C)cc4)[C@H]3C2)cc1` here?
The value was 19.2% [at 16 µM] (inactive).

Which “activity change, negative = cytotoxicity” value does the source give for `CCN(CC(=O)Nc1c(F)cccc1F)C(=O)c1cc(S(=O)(=O)N(C)C)ccc1N1CCCC1` here?
Its value is -10.6% [at 50 µM] (inactive).

For `C[C@H](CO)N1C[C@H](C)[C@@H](CN(C)S(=O)(=O)c2ccc(-c3ccccc3)cc2)OCc2cn(nn2)CCCC1=O`, which “activity change, negative = cytotoxicity” value is on record?
Its value is 8.14% (inactive).

Which “activity change, negative = cytotoxicity” value does the source give for `COc1cccc(C#Cc2ccc([C@@H]3[C@@H](C#N)N(C(=O)C4CCCC4)[C@@H]3CO)cc2)c1` here?
Its value is 1.78% (inactive).

With `C[C@H](CO)N1C[C@H](C)[C@@H](CN(C)S(=O)(=O)c2ccc(Cl)cc2)OCCCC[C@H](C)Oc2ccc(NS(=O)(=O)c3ccccc3)cc2C1=O` as the compound, how does the “activity change, negative = cytotoxicity” value read?
The value was -35.1% (inactive).

With `N#C[C@@H]1[C@@H](c2ccc(-c3ccccc3F)cc2)[C@@H](CO)N1C(=O)C1CCC1` as the compound, how does the “activity change, negative = cytotoxicity” value read?
The value was -4.33% (inactive).

Which “activity change, negative = cytotoxicity” value does the source give for `CCCC#Cc1ccc([C@@H]2[C@@H](C#N)N(S(=O)(=O)c3cccc(F)c3)[C@H]2CO)cc1` here?
Its value is -1.4% (inactive).

For `O=S(=O)(Nc1cccc2cccnc12)c1ccccc1`, which “activity change, negative = cytotoxicity” value is on record?
The value was -14.5% [at 12 µM] (inactive).

Which “activity change, negative = cytotoxicity” value does the source give for `N#C[C@@H]1[C@H](c2ccc(C#CC3CCCCC3)cc2)[C@H](CO)N1S(=O)(=O)c1ccccc1` here?
Its value is -33.3% (inactive).
